Rows were chosen to be rich in hits. Some 3% of all compounds tested hit in one or more screens of this group.
IP6K1 inh: blocks human inositol hexakisphosphate kinase 1. AID 1645851. activity change, % (series mostly up to about 58 µM). IP6K1 kinase, ADP-Glo luminescence, 2 h; active compounds read low. actives 0.81% (n = 140,000); in the data active = activity change below about -25%
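ADP-Glo luminescence measures ADP made by human IP6K1 during a 2 h RT reaction with ATP/IP6 (mix at 1.3 mM/130 uM); top library doses 57.5 and 19.1 uM final.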
SNCA expr inhib: SNCA gene expression inhibition; HEK-293 SNCA-luciferase knock-in, luminescence, 24 h; actives 0.17% (n = 140,000); Potency, µM (doses to about 57.2 µM), actives largely listed as inhibitors; also: nearly all actives have a fitted effect of over 45% in size
SNCA viab count: reduces viability of HEK-293 SNCA reporter cells; HEK-293-SNCA-luc viability, GF-AFC fluorescence, 24 h; Potency, µM (titrated, usually from 57.1 µM), most hits filed as cytotoxic; actives 0.12% (n = 150,000); AID 1671193; also: nearly all actives have a fitted effect of over 30% in size
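Cytotoxicity counterscreen: after 24 h compound treatment of genome-edited SNCA-luciferase HEK-293 cells, live-cell protease substrate GF-AFC read by fluorescence after 30 min; activity scaled between DMSO (0%) and medium-only (-100%), curves Hill-fitted.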
KDM5B inhibitor: blocks human KDM5B histone demethylase activity; Q9UGL1; KDM5B demethylase, FDH-coupled NADH fluorescence (FDH is formaldehyde dehydrogenase); Potency, µM (titrated, usually from 57.7 µM), usual class: inhibitors; actives 2.6% (n = 220,000); AID 1347165; also: nearly all actives have a fitted effect of over 70% in size
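Coupled FDH/NAD⁺ fluorescence readout. KDM5BΔAP 200 nM final; compound titration, 10 min RT preincubation; substrate mix 12.5 µM H3K4me3, 25 µM 2-OG, 50 µM Fe(II), 100 µM ascorbate, 0.25 mM NAD⁺, 0.25 U/mL FDH; ΔRFU over 30 min.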
Hits are given with their value; - = inactive; ? = inconclusive; . = no result shown; [ ] = dose if it differs, or a comment. Unless noted, calls follow the shape of the dose curve; as a rule, active = well fitted curve in the direction sought with a large enough effect; inconclusive = small, poorly fitted or top-dose-only effect, or another doubt; inactive = no such curve, though single readings can be large; an effect the other way counts as inactive or inconclusive.

SMILES	IP6K1 inh	SNCA expr inhib	SNCA viab count	KDM5B inhibitor
O=C(Cc1ccccc1)NCC1CN(Cc2ccc3[nH]ccc3c2)CC12CN(c1ccccc1)C2 (stereo unspecified)	-	-	-	?
Cc1ccc(-n2nc(-c3c(C)nc4scc(CC(=O)NCC(C)C)n4c3=O)cc2C)c(C)c1	-	-	-	-
Cn1ncc2c(C(=O)NCc3cccc(C(F)(F)F)c3)cc(-c3ccccc3C(F)(F)F)nc21	-	.	.	.
CCOC(=O)C1c2c(OC)ccc3c2C(=CC(C)(C)CO3)CN1Cc1nccn1C (stereo unspecified)	-	.	.	.
CC[C@@H]1[C@H](NC(=O)c2cccc(N3CCS(=O)(=O)CC3)c2)[C@@H]2CCO[C@H]12	-	-	-	22µM
CN(C)CC(=O)N1Cc2ccccc2CC2(CCCN(CC3CCNCC3)C2)C1 (stereo unspecified)	-	-	-	?
COc1ccc(-c2nc3c(c(=O)[nH]2)CCN(C(=O)Nc2ccc4c(c2)CCC4)C3)cc1	-	-	-	-
c1ccc(Oc2ccc(Nc3cnc4ccc(N5CCOCC5)nn34)cc2)cc1	-	?	-	?
CC(=O)NC1(C)CCN(Cc2cccc(-c3cccc4ncccc34)c2)C1 (stereo unspecified)	-	-	-	40µM
O=C(Nc1ncc(-c2cccc(F)c2)c2c1OCC2)c1ccncc1	-	-	-	-
O=C(O)Cn1ccc2cc(OCC3CCN(C(=O)C4CCCC4)CC3)cnc21	-	-	-	35µM
O=C(Nc1ccc(F)cc1F)C1(CCO)CCN(c2ncccn2)C1 (stereo unspecified)	-	-	-	25µM
Cc1ccc(F)cc1S(=O)(=O)NC1CCN(c2ccc(=O)n(CC3CC3)n2)CC1	-	?	-	28.2µM
O=C(NC1CCCCC1)c1ccc2nnc(-c3ccc(F)cc3)n2c1	-	-	-	.
O=C(NCc1ccc2c(c1)OCO2)c1nc(-c2ccc(F)cc2)c2ccccn12	-	-	-	?
Cc1ccccc1Cc1c(C)nc2c(C(=O)N3CCC(Cc4nncn4CC4CC4)CC3)cnn2c1C	-	-	-	25µM
O=C(NCc1nnc2c(-c3nc(C4CC4)no3)cccn12)C1CCC1	-	-	-	28µM
CN(C)C[C@@H]1CN(c2ncccn2)C[C@H]1NC(=O)c1ccccc1F	-	-	-	28.2µM
Clc1ccc(Oc2cccc(CN3CCN(C4CCNC4)CC3)c2)cc1 (stereo unspecified)	-	-	-	15.8µM
N#Cc1cccc(C(=O)N2CC(COc3ccccc3)C3(C2)CN(c2ccccc2)C3)c1 (stereo unspecified)	-	-	-	35.5µM
O=C1NCc2ccccc2CC12CCCN2Cc1ccc(Br)cc1 (stereo unspecified)	-	-	-	-
O=C(NC1CCN(c2nc3ncccc3o2)CC1)c1cccc(Cl)c1	-	-	?	28µM
COc1cccc(C(O)c2nc(C(=O)N3CCN(c4ccccn4)CC3)c(C)o2)c1 (stereo unspecified)	-	-	-	25µM
CCCNC(=O)CCc1cc2cc(OC)ccc2[nH]c1=O	-	-	-	32µM
COc1ccccc1-c1ccc(CN2CCC(NC(=O)Cc3ccc(F)cc3)C2)cc1 (stereo unspecified)	-	?	-[12.5 µM]	.
SMILES	IP6K1 inh	SNCA expr inhib	SNCA viab count	KDM5B inhibitor
O=C(NCc1ccc(F)cc1)C1(CCO)CCN(c2ncccn2)C1 (stereo unspecified)	-	-	-	28µM
CC(C)C[C@@H]1N[C@H](C(=O)O)Cc2cn(CC3CC3)c3cccc1c23	-	-	-	32µM
O=C(NC1CCN(Cc2ccc(-c3ccsc3)cc2)C1)c1cccnc1 (stereo unspecified)	-	-	-	.
COc1ccc(-c2ccc3c(c2)C(=O)N2CCN(C(=O)NC4CCCCC4)C[C@@H]2C(=O)N3)cc1	-	-	-	?
Cn1ccc2c(C(=O)NCc3cccnc3)nc(-c3ccccc3C(F)(F)F)cc21	-	-	-	35.5µM
Cc1noc(C)c1-c1cc2c(cc(C)n2CCN(C)C)c(Nc2ccn(C)n2)n1	-	-	-	-
CN(C)C(=O)N1CCC(c2nc(CCOc3ccc(F)cc3)no2)C1 (stereo unspecified)	-	-	-	.
O=C(Nc1ccc(F)cc1)c1cccn2nccc12	-	-	-	-
COc1ccc(Nc2ccnc(N3CCN(C(=O)Nc4ccccc4)CC3)n2)cc1	-	-	-	.
Cc1ccc([S+](=O)([O-])N2CCC(C(=O)N3CCC(N4Cc5cccn5C4=O)CC3)CC2)cc1	-	-	-	.

Screens deposited in PubChem by National Center for Advancing Translational Sciences (NCATS).
